Residue numbers refer to the chain shown, from its start. In names and notes the source's numbering stands.
B1: 23 (nucleosome)
DNA 1: ATCCTGGAGAATCCCGGTGCCGAGGTCAAGGCCATGGTCGTAGACAGCTCTAGCACCGCTTAAACGCACGTACGCGCTGTCCCCCGCGTTTTAACCGCCAAGGGGATTACTCCCTAGTCTCCAGGCACGTGTCAGATATATACATCCTGTGAT
DNA 2: ATCACAGGATGTATATATCTGACACGTGCCTGGAGACTAGGGAGTAATCCCCTTGGCGGTTAAAACGCGGGGGACAGCGCGTACGTGCGTTTAAGCGGTGCTAGAGCTGTCTACGACCATGGCCTTGACCTCGGCACCGGGATTCTCCAGGAT
modifications: reconstituted with mouse histones H2A, H2B, H3.3 and H4
B2: 24 (nucleosome)
DNA 1: B1 DNA 1 with T26C, C27T, A28C, G30A, C32G, A34C, T35A
DNA 2: B1 DNA 2 with A119T, T120G, G122C, C124T, T126G, G127A, A128G
modifications: reconstituted with mouse histones H2A, H2B, H3.3 and H4
B3: 16 (nucleosome)
DNA 1: ATCCTGGAGAATCCCGGTTCAAGGCCAGCTCAATTGGTCGTAGACAGCTCTAGCACCGCTTAAACGCACGTACGCGCTGTCCCCCGCGTTTTAACCGCCAAGGGGATTACTCCCTAGTCTCCAGGCACGTGTCAGATATATACATCCTGTGAT
DNA 2: ATCACAGGATGTATATATCTGACACGTGCCTGGAGACTAGGGAGTAATCCCCTTGGCGGTTAAAACGCGGGGGACAGCGCGTACGTGCGTTTAAGCGGTGCTAGAGCTGTCTACGACCAATTGAGCTGGCCTTGAACCGGGATTCTCCAGGAT
modifications: reconstituted with mouse histones H2A, H2B, H3.3 and H4
B4: 18 (nucleosome)
DNA 1: B1 DNA 1 with C21T, G22C, G24A, T26G, A28C, G30T, G31C, C32A, C33A, A34T
DNA 2: B3 DNA 2 with G125T, C126G, T127G, G128C, G129C, C130T, C131T, T132G, T133A, A135C
modifications: reconstituted with mouse histones H2A, H2B, H3.3 and H4
B5: 19 (nucleosome)
DNA 1: B3 DNA 1 with T19G, A21C, A22T, G23C, G24A, C25A, C26G, A27G, G28C, T30A
DNA 2: B3 DNA 2 with A124T, C126G, T127C, G128C, G129T, C130T, C131G, T132A, T133G, A135C
modifications: reconstituted with mouse histones H2A, H2B, H3.3 and H4
B6: 20 (nucleosome)
DNA 1: B3 DNA 1 with T19G, A21C, A22G, G23T, G24C, C25A, C26A, A27G, T30C, C31A
DNA 2: B3 DNA 2 with G123T, A124G, T127C, G128T, G129T, C130G, C131A, T132C, T133G, A135C
modifications: reconstituted with mouse histones H2A, H2B, H3.3 and H4
B7: 22 (nucleosome)
DNA 1: B1 DNA 1 with G25T, T26C, C27A, A29G, G31C, C33A, A34T
DNA 2: B1 DNA 2 with T120A, G121T, C123G, T125C, G127T, A128G, C129A
modifications: reconstituted with mouse histones H2A, H2B, H3.3 and H4
B8: 21 (nucleosome)
DNA 1: B3 DNA 1 with T19G, A21C, A22G, G23A, G24T, C26A, C29G, T30C
DNA 2: B3 DNA 2 with A124G, G125C, G128T, C130A, C131T, T132C, T133G, A135C
modifications: reconstituted with mouse histones H2A, H2B, H3.3 and H4
B9: 134 (nucleosome)
DNA 1: ATCCTGGAGAATCCCGGTGCCGAGGCCGCTCAATTGGTCGTAGACAGCTCTAGCACCGCTTAAACGCACGTACGCGCTGTCCCCCGCGTTTTAACCGCCAAGGGGATTACTCCCTAGTCTCCAGGCACGTGTCAGATCAAGGCCACCTGTGAT
DNA 2: ATCACAGGTGGCCTTGATCTGACACGTGCCTGGAGACTAGGGAGTAATCCCCTTGGCGGTTAAAACGCGGGGGACAGCGCGTACGTGCGTTTAAGCGGTGCTAGAGCTGTCTACGACCAATTGAGCGGCCTCGGCACCGGGATTCTCCAGGAT
modifications: reconstituted with mouse histones H2A, H2B, H3.3 and H4
B10: 17 (nucleosome)
DNA 1: B3 DNA 1 with T19G, C20T, A21C, G23A, C25G, A27C, G28A
DNA 2: B3 DNA 2 with C126T, T127G, G129C, C131T, T133G, G134A, A135C
modifications: reconstituted with mouse histones H2A, H2B, H3.3 and H4
B11: 137 (nucleosome)
DNA 1: B9 DNA 1 with C138A, A139T, A140T, G141C, G142A, C143A, C144G, A145G, T148A
DNA 2: B9 DNA 2 with A6T, T9C, G10C, G11T, C12T, C13G, T14A, T15A, G16T
modifications: reconstituted with mouse histones H2A, H2B, H3.3 and H4
B12: 139 (nucleosome)
DNA 1: B9 DNA 1 with C138A, A139T, G141T, G142T, C144A, C146G, C147G, T148C, G149C, T150A
DNA 2: B9 DNA 2 with A4T, C5G, A6G, G7C, G8C, G10T, C12A, C13A, T15A, G16T
modifications: reconstituted with mouse histones H2A, H2B, H3.3 and H4
B13: 135 (nucleosome)
DNA 1: B9 DNA 1 with C138T, A139C, G141A, C143G, A145C, C146A
DNA 2: B9 DNA 2 with G8T, T9G, G11C, C13T, T15G, G16A
modifications: reconstituted with mouse histones H2A, H2B, H3.3 and H4
B14: 138 (nucleosome)
DNA 1: B9 DNA 1 with C138A, A139T, G141T, G142C, C143A, C144A, A145G, C146G, T148C, G149A
DNA 2: B9 DNA 2 with C5T, A6G, G8C, T9C, G10T, G11T, C12G, C13A, T15A, G16T
modifications: reconstituted with mouse histones H2A, H2B, H3.3 and H4
B15: 3 (nucleosome)
DNA 1: ATCCTTCAAGGCCACGGTGCCGAGGCCGCTCAATTGGTCGTAGACAGCTCTAGCACCGCTTAAACGCACGTACGCGCTGTCCCCCGCGTTTTAACCGCCAAGGGGATTACTCCCTAGTCTCCAGGCACGTGTCAGATATATACATCCTGTGAT
DNA 2: ATCACAGGATGTATATATCTGACACGTGCCTGGAGACTAGGGAGTAATCCCCTTGGCGGTTAAAACGCGGGGGACAGCGCGTACGTGCGTTTAAGCGGTGCTAGAGCTGTCTACGACCAATTGAGCGGCCTCGGCACCGTGGCCTTGAAGGAT
modifications: reconstituted with mouse histones H2A, H2B, H3.3 and H4

Experiments:
[1] = biological target: NR5A2 wild type;histone octamer (Homo sapiens;, UniProt O00482;C0HKE1;Q6ZWY9;P84244;P62806 1-541;2-130;2-126;2-136;2-103, |); experiment: SeEN-seq (EMSA of nucleosome library followed by sequencing); 0.8 uM human NR5A2; 20 mM Tris-HCl pH 7.5, 120 mM NaCl, 1 mM MgCl2, 10 uM ZnCl2, 1 mM DTT, 100 ug/ml BSA, room temperature, 30 min; 0.1 uM nucleosome library; high values mean tight binding
[2] = biological target: mouse Nr5a2 wild type;histone octamer (Mus musculus;, UniProt P45448;C0HKE1;Q6ZWY9;P84244;P62806 1-560;2-130;2-126;2-136;2-103, |); experiment: SeEN-seq (EMSA of nucleosome library followed by sequencing); 1.2 uM mouse Nr5a2; 20 mM Tris-HCl pH 7.5, 120 mM NaCl, 1 mM MgCl2, 10 uM ZnCl2, 1 mM DTT, 100 ug/ml BSA, room temperature, 30 min; 0.1 uM nucleosome library; high values mean tight binding

Row | Binder | binding signal [1] | binding signal [2]
1 | B1 | 1.81 log2 enrichment (bound/unbound, relative to Widom 601) | 2.16 log2 enrichment (bound/unbound, relative to Widom 601)
2 | B2 | 0.706 log2 enrichment (bound/unbound, relative to Widom 601) | 0.642 log2 enrichment (bound/unbound, relative to Widom 601)
3 | B3 | 1.52 log2 enrichment (bound/unbound, relative to Widom 601) | 1.81 log2 enrichment (bound/unbound, relative to Widom 601)
4 | B4 | 1.7 log2 enrichment (bound/unbound, relative to Widom 601) | 2.1 log2 enrichment (bound/unbound, relative to Widom 601)
5 | B5 | 1.35 log2 enrichment (bound/unbound, relative to Widom 601) | 1.28 log2 enrichment (bound/unbound, relative to Widom 601)
6 | B6 | 1.09 log2 enrichment (bound/unbound, relative to Widom 601) | 1.09 log2 enrichment (bound/unbound, relative to Widom 601)
7 | B7 | 1.02 log2 enrichment (bound/unbound, relative to Widom 601) | 0.698 log2 enrichment (bound/unbound, relative to Widom 601)
8 | B8 | 1.08 log2 enrichment (bound/unbound, relative to Widom 601) | 1.08 log2 enrichment (bound/unbound, relative to Widom 601)
9 | B9 | 5.2 log2 enrichment (bound/unbound, relative to Widom 601) | 3.67 log2 enrichment (bound/unbound, relative to Widom 601)
10 | B10 | 1.96 log2 enrichment (bound/unbound, relative to Widom 601) | 1.98 log2 enrichment (bound/unbound, relative to Widom 601)
11 | B11 | 6.9 log2 enrichment (bound/unbound, relative to Widom 601) | 5.78 log2 enrichment (bound/unbound, relative to Widom 601)
12 | B12 | 8.13 log2 enrichment (bound/unbound, relative to Widom 601) | 5.56 log2 enrichment (bound/unbound, relative to Widom 601)
13 | B13 | 7.68 log2 enrichment (bound/unbound, relative to Widom 601) | 5.73 log2 enrichment (bound/unbound, relative to Widom 601)
14 | B14 | 7.13 log2 enrichment (bound/unbound, relative to Widom 601) | 5.66 log2 enrichment (bound/unbound, relative to Widom 601)
15 | B15 | 6.62 log2 enrichment (bound/unbound, relative to Widom 601) | 5.04 log2 enrichment (bound/unbound, relative to Widom 601)
